Experimental data taken from the OligoGym collection.

What follows are sequences tested against FAM73A (assay: pooled miR-30 sensor sort-seq; sequence = guide strand). Conditions: shRNA.
Further: reference of the scale not given here.

Question: For AACAACTTGAACCTTTGTCTGA, which sensor-assay potency score (higher = more potent) is on record?
Answer: -0.33

Question: With TTGAATAGCGCACCTTCTCAAA as the sequence, how does the sensor-assay potency score (higher = more potent) read?
Answer: -1.12

Question: Which sensor-assay potency score (higher = more potent) does the source give for TTTAATATCATCTTCATCTGCT here?
Answer: 0.76

Question: TAGCATAGTTACAAACTTGAGA was tested. Which sensor-assay potency score (higher = more potent) did it give?
Answer: -0.258

Question: With TTAAGTATAAGTTCTCTGGAGT as the sequence, how does the sensor-assay potency score (higher = more potent) read?
Answer: -0.00837

Question: For TGTACTTGAATAGCGCACCTTC, which sensor-assay potency score (higher = more potent) is on record?
Answer: 0.381

Question: With TAGACAACTACTTGTATGCCTC as the sequence, how does the sensor-assay potency score (higher = more potent) read?
Answer: -0.255

Question: Which sensor-assay potency score (higher = more potent) does the source give for TATCTTTATCAATATCATCAGC here?
Answer: -1.22

Question: How did the sensor-assay potency score (higher = more potent) turn out when TACTGGAACAACTTGAACCTTT was run?
Answer: 0.0533

Question: With TTCTGTTTCAGCACCGACCAAC as the sequence, how does the sensor-assay potency score (higher = more potent) read?
Answer: -0.471

The sequences below were run against FAM75A3 in the same assay as above. Conditions: shRNA.

Question: For TGATTCGTCCTGAAGCTGCATC, which sensor-assay potency score (higher = more potent) is on record?
Answer: -0.869

Question: TAAACTTCTCACTCTTGTGAAT was tested. Which sensor-assay potency score (higher = more potent) did it give?
Answer: -1.14

Question: How did the sensor-assay potency score (higher = more potent) turn out when TTCGTCCTGAAGCTGCATCAGA was run?
Answer: -0.939

Question: For TTCACTAACAACCTCCTCCATA, which sensor-assay potency score (higher = more potent) is on record?
Answer: -0.534

Question: For AAATTCACTAACAACCTCCTCC, which sensor-assay potency score (higher = more potent) is on record?
Answer: 0.396

Question: How did the sensor-assay potency score (higher = more potent) turn out when TGGTGATTCGTCCTGAAGCTGC was run?
Answer: -1.37

The sequences below were run against FAM89B in the same assay as above. Conditions: shRNA.

Question: With ATCGGGAGGCTCCTCGTCGTCA as the sequence, how does the sensor-assay potency score (higher = more potent) read?
Answer: -1.39

Question: For TTTGTAGTCCTGGATTGACTCG, which sensor-assay potency score (higher = more potent) is on record?
Answer: -1.36

Question: How did the sensor-assay potency score (higher = more potent) turn out when AACATCTCCTTGCGCAGCGCGG was run?
Answer: -1.39

Question: With TTGCGCAGCGCGGCCAGCGCTG as the sequence, how does the sensor-assay potency score (higher = more potent) read?
Answer: -1.52

Question: With TTGTAGTCCTGGATTGACTCGT as the sequence, how does the sensor-assay potency score (higher = more potent) read?
Answer: 0.301

Question: For TGTAGTCCTGGATTGACTCGTA, which sensor-assay potency score (higher = more potent) is on record?
Answer: -0.175

Question: TCCTGGATTGACTCGTACAGGC was tested. Which sensor-assay potency score (higher = more potent) did it give?
Answer: -1.73

Question: How did the sensor-assay potency score (higher = more potent) turn out when TGACAGGACGACGCGGGCCGGC was run?
Answer: -1.62

Question: Which sensor-assay potency score (higher = more potent) does the source give for TAGTCCTGGATTGACTCGTACA here?
Answer: -1.39

Question: With TTAAGGAGGCCGCTGAGGCCGC as the sequence, how does the sensor-assay potency score (higher = more potent) read?
Answer: -1.49

Question: With TGGATTGACTCGTACAGGCCCC as the sequence, how does the sensor-assay potency score (higher = more potent) read?
Answer: -0.992

Question: With TCAGGTCTTGGCACAGGTGTTT as the sequence, how does the sensor-assay potency score (higher = more potent) read?
Answer: -0.832

Each sequence was assayed against FAM9C in the same assay as above. Conditions: shRNA.

Question: ATTCTGTTCTTTATTTCGCTGC was tested. Which sensor-assay potency score (higher = more potent) did it give?
Answer: -0.428

Question: For TATTTTAATTTGTTCTTCCTTT, which sensor-assay potency score (higher = more potent) is on record?
Answer: -0.236

Question: With TTTTGCAATCTTTTCAATCCTT as the sequence, how does the sensor-assay potency score (higher = more potent) read?
Answer: 0.00533

Question: How did the sensor-assay potency score (higher = more potent) turn out when TTAACTAAACACTGTCATGTGG was run?
Answer: 0.189

Question: How did the sensor-assay potency score (higher = more potent) turn out when TAACTAAACACTGTCATGTGGT was run?
Answer: 0.0242

Question: Which sensor-assay potency score (higher = more potent) does the source give for TTACTGGATCCTTTCCTGCAAG here?
Answer: -1.19

Question: TAACAGGTTTTCTTTCCTCATG was tested. Which sensor-assay potency score (higher = more potent) did it give?
Answer: -1.34

Question: For AACATTTTTAATTCTGTTCTTT, which sensor-assay potency score (higher = more potent) is on record?
Answer: -0.182

Question: With AATATCTTCTAGCTCCTTGGTA as the sequence, how does the sensor-assay potency score (higher = more potent) read?
Answer: -0.174

Question: Which sensor-assay potency score (higher = more potent) does the source give for TTTGCAATCTTTTCAATCCTTT here?
Answer: -0.0948

Question: Which sensor-assay potency score (higher = more potent) does the source give for ATCAGTTACATCTCCCTCCTTT here?
Answer: -0.105
